Our source for the AC50 values is PMC6792352, “Limited Chemical Structural Diversity Found to Modulate Thyroid Hormone Receptor in the Tox21 Chemical Library” (Environmental Health Perspectives, 2019).

Each structure is given as a SMILES string. Structures can show the parent of a compound that is named as a salt. The full ranking holds about 7,300 compounds; the median of “AC50” is about 90,000 nM, and the lowest 2% start at about 20,000 nM. Some of the results follow.

This test deals with thyroid hormone receptor (endogenous TRα and TRβ). Also noted: species or system GH3-TRE-Luc (rat pituitary); GH3-TRE-Luc luciferase reporter transactivation, agonist mode, qHTS; RXR ligands can also activate indirectly. To be noted: read-out: TR_LUC_GH3_Agonist_AC50, agonist mode, primary qHTS, 24 h. In general terms: qHTS replaces the single test concentration by a dilution series.
Take `C[C@]12CC[C@H]3C(=CCc4cc(O)ccc43)[C@@H]1CCC2=O` [Equilin]: the AC50 was determined as 3.41 µM. The same measure for `COc1ccc(OC)c(C(O)C(C)N)c1` (centres unmarked) [Methoxamine hydrochloride]: 32 µM; for `Cc1cc(NC(=O)C(=O)O)cc(C)c1Oc1ccc(O)c2c1CCC2` [CP-634384]: 0.00147 µM; for `CC1=C(/C=C/C(C)=C\C=C\C(C)=C\C(=O)O)C(C)(C)CCC1` [9-cis Retinoic acid]: 4.18 µM. As to `CC1=C(/C=C/C(C)=C/C=C/C(C)=C\C(=O)O)C(C)(C)CCC1` [13-cis Retinoic acid], the AC50 came out at 0.133 µM. For `CC1=C(/C=C/C(C)=C/C=C/C(C)=C/C(=O)O)C(C)(C)CCC1` [all trans-Retinoic acid], the AC50 came to 0.319 µM. With `NCC(=O)CCC(=O)O` [Aminolevulinic acid hydrochloride], the AC50 turned out to be 28.7 µM. Take `CC(C)(C)CC(C)(C)c1ccc(O)c(Cc2ccc(Cl)cc2Cl)c1` [Clofoctol]: the AC50 was determined as 1.37 µM. In the case of `O=C(O)Cc1cc(I)c(Oc2cc(I)c(O)c(I)c2)c(I)c1` [Tetrac, 3,3ʹ,5,5ʹ-tetraiodothyroacetic acid], the AC50 stood at 0.000927 µM. As for `N[C@@H](Cc1cc(I)c(Oc2cc(I)c(O)c(I)c2)c(I)c1)C(=O)O` [Levothyroxine], the AC50 is 0.00789 µM. For `C[C@H](CCC(=O)NCC(=O)O)[C@H]1CC[C@H]2[C@@H]3[C@H](O)C[C@@H]4C[C@H](O)CC[C@]4(C)[C@H]3C[C@H](O)[C@]12C` [glycocholic acid], the AC50 amounted to 51.8 µM.
